Bioassay records from PubChem.
In the library only some 3% were active in any assay of this set; here they are far more common.
Peg3 prom inh: inhibitors of Peg3 promoter; HeLa PEG-Prom luciferase reporter, luminescence, overnight; inhibition, % at 20 µM; 1.7% of 360,000 active;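 active means inhibition of at least 50% at 20 µM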
Shn3 3UTR inh: inhibitors of Schnurri-3 3'UTR reporter in osteoblasts; AID 588674; 0.52% of 360,000 active; inhibition, % at 12.5 µM; Clone20 osteoblast Shn3 3'UTR firefly luciferase, 24 h;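 active means mean inhibition of at least 75% with every replicate also reaching 75%; inconclusive means mean inhibition at least 75% but some replicate below; inactive means mean inhibition below 75%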
ABHD5 PLIN5 PPI: ABHD5-PLIN5 protein interaction inhibition; Q00G26+Q8WTS1; Split G. princeps luciferase complementation, luminescence, 4 h; inhibition, % at 4 µM; 0.78% of 360,000 active;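 active means inhibition above the mean inhibition across every tested compound plus 3 SD, cut at about 22% in these data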
Target sequence (Q00G26 whole entry, looked up): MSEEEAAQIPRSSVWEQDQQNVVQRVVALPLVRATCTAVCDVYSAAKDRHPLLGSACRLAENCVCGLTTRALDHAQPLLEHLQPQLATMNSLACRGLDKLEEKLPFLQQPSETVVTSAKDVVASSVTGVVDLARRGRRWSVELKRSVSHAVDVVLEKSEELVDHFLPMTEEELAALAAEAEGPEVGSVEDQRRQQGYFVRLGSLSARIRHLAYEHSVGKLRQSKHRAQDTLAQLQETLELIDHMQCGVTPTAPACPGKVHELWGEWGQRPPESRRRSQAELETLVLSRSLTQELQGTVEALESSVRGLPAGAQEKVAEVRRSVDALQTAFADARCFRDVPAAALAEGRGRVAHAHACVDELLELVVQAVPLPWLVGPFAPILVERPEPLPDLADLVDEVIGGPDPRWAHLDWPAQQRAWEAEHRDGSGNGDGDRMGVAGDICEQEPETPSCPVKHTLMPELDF
Target sequence (Q8WTS1 whole entry, looked up): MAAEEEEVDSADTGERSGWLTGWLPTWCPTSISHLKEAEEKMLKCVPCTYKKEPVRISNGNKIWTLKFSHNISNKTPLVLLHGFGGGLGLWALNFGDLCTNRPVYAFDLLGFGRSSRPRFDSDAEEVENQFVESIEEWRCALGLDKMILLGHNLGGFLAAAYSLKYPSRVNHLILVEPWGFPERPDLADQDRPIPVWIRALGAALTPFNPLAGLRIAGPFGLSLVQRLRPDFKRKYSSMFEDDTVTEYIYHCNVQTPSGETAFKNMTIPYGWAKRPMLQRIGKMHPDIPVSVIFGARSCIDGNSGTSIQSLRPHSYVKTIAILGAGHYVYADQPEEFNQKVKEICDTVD
TRPM1 prom inh: inhibitors of MITF-driven TRPM1 promoter in melanoma cells; SK-MEL-5 TRPM1 promoter luciferase, 24 h; inhibition, % at 12.5 µM; 0.83% of 330,000 active; AID 488899;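 active means mean inhibition across replicates of 60% or more, whatever share of single replicates reaches that level; inconclusive means some that reach 60%, reason not given; inactive means mean inhibition across replicates below 60%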
EWS-Fli inh: EWS/Fli transcriptional activity inhibition; A673 NR0B1-luciferase reporter, viability-normalised; inhibition, % at 12.6 µM; 0.67% of 350,000 active;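 active means mean inhibition of at least 50% after viability correction, with every replicate also passing that limit; inconclusive means mean reaches 50% but only one of two replicates passes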;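 further: firefly luciferase signal divided by Alamar Blue viability fluorescence both relative to DMSO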
PAX8 reporter: inhibitors of PAX8 transcriptional activity in RMG-I cells; RMG-I TPO-luciferase reporter, SteadyGlo, 24 h; inhibition, % at 12.6 µM; 1.2% of 360,000 active;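 active means mean replicate inhibition at least 60% with every replicate also reaching 60%; inconclusive means only one of the two criteria is met; inactive means mean below 60% and not all replicates reaching 60%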;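 further: luciferase light reporting Pax8 driven TPO promoter activity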
Numbers stand for hits; i = inactive; ? = inconclusive; nt = no result given; ! = a repeat was not active.

SMILES	Peg3 prom inh	Shn3 3UTR inh	ABHD5 PLIN5 PPI	TRPM1 prom inh	EWS-Fli inh	PAX8 reporter
Cc1cc(C)c(S(=O)(=O)c2ccc(Cl)cc2)c(Cl)n1	i	i	i	i	i	i
CNC[C@H]1Oc2c(NC(=O)c3cc(C)nn3C)cccc2C(=O)N([C@@H](C)CO)C[C@@H]1C	nt	nt	nt	nt	i	i
C[C@@H]1CCCCO[C@H](CN(C)S(=O)(=O)c2cn(C)cn2)[C@H](C)CN([C@H](C)CO)C(=O)c2cc(NS(=O)(=O)c3ccccc3)ccc2O1	nt	nt	nt	nt	nt	i
COc1ccc([C@@]2(C(C)C)ON(c3ccccc3C(F)(F)F)C2=O)cc1	62	i	i	i	i	i
CCCNC(=O)C[C@@H]1CC[C@H]2[C@H](COc3ccc(NC(=O)c4cc(F)cc(F)c4)cc3C(=O)N2C)O1	nt	nt	nt	nt	i	i
N=c1c2c(-c3ccccc3)c(-c3ccccc3)n(Cc3ccco3)c2ncn1CCO	93	i	i	i	nt	nt
C#CCOCCOCCOCCNc1nc(N2CCN(C(=O)CCCCCCCCCCNC(=O)[C@H]([C@@H](C)CC)n3cc(CCCCCN)nn3)CC2)nc(N2CCN(C(=O)CCCCCCCCCCNC(=O)[C@@H]([C@H](C)O)n3cc(C)nn3)CC2)n1	98	i	41	99	nt	nt
COc1cc(C#Cc2c(-c3cncn3C)n(C)c3ccc(-c4ccc5[nH]ccc5c4)cc23)cc(OC)c1	i	i	i	i	i	i
C[C@H]1CN([C@@H](C)CO)C(=O)c2cc(NS(=O)(=O)c3cn(C)cn3)ccc2O[C@H]1CN(C)Cc1ccc(C(F)(F)F)cc1	nt	nt	nt	nt	i	i
Cc1ccc(-c2nnc(-c3ccccc3)c(-c3ccccc3)n2)cc1	i	i	i	i	i	i
COc1ccc(CNCCS(=O)(=O)NCc2ccc(OC)cc2)cc1	i	i	i	i	i	i
COc1cccc(CN2C[C@@H]3N[C@H](C2)C3c2ccc(-c3ccccc3C)cc2)c1 (stereo not given in full)	nt	nt	nt	nt	i	i
Fc1ccc(-c2ccc(C3[C@@H]4CN(Cc5ccccc5)C[C@H]3N4)cc2)cc1 (stereo not given in full)	nt	nt	nt	nt	i	74.1!
C[C@H](CO)N1C[C@H](C)[C@H](CN(C)Cc2ccc3c(c2)OCO3)Oc2ccc(NC(=O)Nc3cccc4ccccc34)cc2C1=O	nt	nt	nt	nt	i	94
COc1ccccc1C#Cc1ccc([C@@H]2[C@@H](C#N)N(C(=O)C3CCCCC3)[C@H]2CO)cc1	nt	nt	nt	nt	i	89
CC[C@@H]1Cc2[nH][nH]c(=O)c2[C@H](c2ccc(Cl)cc2)O1	nt	nt	i	nt	i	i
CCOC(=O)COc1ccc(Br)cc1/C=C1\SC(N)=NC1=O	i	i	i	i	i	i
CC1=CC(C)(C)N(S(=O)(=O)c2ccc(F)cc2)c2ccc(C)cc21	i	i	i	i	nt	nt
Cc1noc(C)c1S(=O)(=O)Nc1ccc2c(c1)CC(=O)N([C@@H](C)CO)C[C@H](C)[C@@H](CN(C)S(C)(=O)=O)O2	nt	nt	nt	nt	i	i
CC(CNC(=O)c1cc(COc2ccc3ncccc3c2)on1)c1ccccc1 (stereo not given)	i	88.3	i	i	i	i
Cc1ccc(S(=O)(=O)N(C)C[C@H]2OCCCC[C@H](C)Oc3ccc(NS(=O)(=O)c4ccc(Cl)cc4)cc3C(=O)N([C@@H](C)CO)C[C@@H]2C)cc1	nt	nt	nt	nt	i	89
O=C(NCC1CCCO1)C(=O)NCC(c1ccco1)N1CCN(c2ccccc2)CC1 (stereo not given)	i	i	i	i	i	151
C[C@@H]1CN([C@@H](C)CO)C(=O)c2cc(-c3ccccc3)cnc2O[C@@H]1CN(C)Cc1ccc(C(=O)O)cc1	nt	nt	nt	nt	i	nt
Cc1noc(C)c1S(=O)(=O)Nc1cccc2c1O[C@H](CN(C)Cc1ccccc1)[C@H](C)CN([C@@H](C)CO)C2=O	nt	nt	nt	nt	i	i
CN(C)CC(=O)N[C@H]1CC[C@H](CC(=O)NCc2ccc(Cl)cc2)O[C@@H]1CO	nt	nt	nt	nt	i	i
SMILES	Peg3 prom inh	Shn3 3UTR inh	ABHD5 PLIN5 PPI	TRPM1 prom inh	EWS-Fli inh	PAX8 reporter
CCCC(O)(c1ccc(Br)cc1)C(CN1CCOCC1)c1ccc(Cl)cc1 (stereo not given)	57.7	i	i	i	i	i
C[C@@H]1CN([C@@H](C)CO)C(=O)c2cc(NC(=O)Nc3cccc4ccccc34)ccc2O[C@@H](C)CCCCO[C@H]1CN(C)CC1CCCCC1	nt	nt	nt	nt	91	i
C#CCOCCOCCOCCNc1nc(N2CCN(C(=O)CCCCCCCCCCNC(=O)[C@H](CCCCN)n3cc(C)nn3)CC2)nc(N2CCN(C(=O)CCCCCCCCCCNC(=O)[C@@H]([C@H](C)CC)n3cc(CCCCCN)nn3)CC2)n1	94	i	45	105	nt	nt
COc1cc(Cl)nn(-c2ccccc2)c1=O	i	i	i	i	nt	i
CCOC(=O)C1CCCN(C(=O)c2ccc(S(=O)(=O)N3CCCC3)cc2)C1 (stereo not given)	i	i	i	i	i	i
CCCC#Cc1ccc([C@@H]2[C@H]3CN(S(=O)(=O)c4ccccc4F)CCCCN3[C@H]2CO)cc1	nt	nt	nt	nt	i	95
COc1ccc(-n2c(=O)cc(N3CCOCC3)[nH]c2=O)cc1	i	i	i	i	nt	nt
COc1ccc([C@]2(C(C)C)ON(c3ccccc3C(F)(F)F)C2=O)cc1	66	i	i	i	i	i
O=[N+]([O-])c1cccc(-c2csc(N/N=C/c3cccc(O)c3)n2)c1	102	i	i	i	i	i
CCCNC(=O)[C@@H]1[C@@H](CO)[C@@H]2Cn3c(cccc3=O)[C@@H]2N1CCC(F)(F)F	nt	nt	nt	nt	i	i
Cc1cccc(-c2ccc([C@H]3[C@H](CO)N4CCCCN(S(=O)(=O)c5ccccc5C)C[C@@H]34)cc2)c1	nt	nt	nt	nt	i	86
O=C(O)COCC(=O)N1CCN(c2cc(C(F)(F)F)nc3ccccc23)CC1	i	i	i	i	i	i
CN(C(=O)COC(=O)c1cc(-c2ccc(Cl)s2)nc2ccccc12)C1CCS(=O)(=O)C1 (stereo not given)	i	i	i	i	i	i
Cc1c(Cl)ccc2c(C(=O)NCCN3CCCCC3)cc(-c3ccccn3)nc12	68	i	i	i	i	i
CCOC(=O)N(C)C[C@H]1OCc2ccccc2-c2ccccc2C(=O)N([C@H](C)CO)C[C@@H]1C	nt	nt	nt	nt	i	nt
C/C=C/c1ccc(C2[C@@H]3CN(C(=O)Cc4ccncc4)C[C@H]2N3)cc1 (stereo not given in full)	nt	nt	nt	nt	i	i
CCCC(O)(c1ccc(CC)cc1)C(CN1CCOCC1)c1ccccc1 (stereo not given)	i	i	i	i	i	i
O=C(COC(=O)CCC(=O)c1ccc(F)cc1)NCc1ccc(Cl)cc1	i	i	i	i	i	i
COc1ccc(N2CCCC2)c(NC(=O)c2ccc([N+](=O)[O-])o2)c1	53	i	i	i	i	i
Cc1ccc(S(=O)(=O)Nc2ccc3c(c2)C(=O)N([C@@H](C)CO)C[C@H](C)[C@@H](CN(C)Cc2ccc(C(=O)O)cc2)OCCCC[C@H](C)O3)cc1	nt	nt	nt	nt	i	i
C[C@@H]1CCCCO[C@@H](CN(C)Cc2ccccc2)[C@H](C)CN([C@@H](C)CO)C(=O)c2cc(NC(=O)Cc3ccccc3)ccc2O1	nt	nt	nt	nt	i	i
O=C(Oc1c(CN2CCOCC2)cc(Cl)c2cccnc12)c1ccc(F)cc1	i	i	i	64	nt	nt
C[C@@H]1CCCCO[C@H](CN(C)C(=O)Nc2ccc(F)cc2)[C@@H](C)CN([C@@H](C)CO)C(=O)c2cc(NS(=O)(=O)c3ccc(Cl)cc3)ccc2O1	nt	nt	nt	nt	i	83
Brc1ccc2c(c1)-c1ccccc1C1=NCCN12	87	i	i	nt	i	i
COc1cc(C(=O)NCC(c2ccco2)N2CCCC2)ccc1OCc1ccc(Cl)cc1Cl (stereo not given)	56.0	i	i	nt	i	i
